These compounds were tested on PAK4. Details: concentration: 1 μM, replicates: in singlicate; n = 1.
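Note: KINOMEscan kinase panel screen.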

| Compound | %Inh [%] |
| --- | --- |
| Cc1ccc(C)c(NC(=O)NC2CCN(c3ccnc(Nc4ccc(F)cc4)n3)C2)c1 (stereo not shown) [GSK1379720] | 0 |
| CN1CCN(Cc2cccc(-c3ccc4c(Nc5ccc(Oc6ccccc6)cc5)ccnc4c3)c2)CC1 [GW578342] | 0 |
| O=C(O)C(F)(F)F.O=C(O)C(F)(F)F.O=c1[nH]ccc2nc(N[C@@H]3CCCNC3)nc(Nc3ccc(S(=O)(=O)N4CCOCC4)cc3)c12 [GSK2177277] | 99.6 |
| COc1cc(Nc2nccc(-c3c(-c4cccc(NC(=O)c5c(F)cccc5F)c4)nn4ncccc34)n2)cc(OC)c1OC [GSK327238] | 0 |
| O=C(NC1CCN(c2ccnc(Nc3ccc(F)cc3)n2)C1)c1cc2ccccc2s1 (stereo not shown) [GSK1379716] | 0 |
| Cl.c1ccc(-c2ccc3c(Nc4ccc5[nH]ncc5c4)ccnc3c2)nc1 [GW440137] | 0 |
| COc1cc(Nc2ncc3c(C)nc(-c4cc5ccccc5[nH]4)n3n2)cc(OC)c1OC [GW869516] | 33 |
| CCCCc1nn2ncccc2c1-c1ccnc(Nc2ccc(N3CCN(C)CC3)cc2)n1 [GW684941] | 0 |
| C[C@@H](Oc1cc(-n2cnc3cc(-c4ccnc(NCCS(C)(=O)=O)c4)ccc32)sc1C(N)=O)c1ccccc1Cl [GSK907232] | 0 |
| O=C(Nc1cccc(-c2nn3ccccc3c2-c2ccnc(Nc3cccc(F)c3)n2)c1)c1c(F)ccc(F)c1Cl [GSK357952] | 0 |
| CCc1ccc(-c2ccc3c(c2)-c2c(cnn2C)S(=O)(=O)N3C)cc1 | 1 |
| O=C(Nc1cccc(-c2nn3ccccc3c2-c2ccnc(Nc3cccc(C(F)(F)F)c3)n2)c1)c1c(F)cccc1F [GSK292658] | 0 |
| Cl.NC(=O)c1cccc(Nc2nccc(Nc3ccc(Oc4c(Cl)cccc4Cl)c(Cl)c3)n2)c1 [GW659009] | 0 |
| COc1ccc(CNC(=O)NC2CCN(c3ccnc(Nc4ccc(F)cc4)n3)CC2)cc1 [GSK1379788] | 0 |
| COc1ccc(Nc2nccc(NCCNC(=O)c3cc4ccccc4s3)n2)cc1 [GSK1379896] | 0 |
| O=c1[nH]cc(-c2ccc(N3CCOCC3)cc2)c2sc(-c3cn[nH]c3)cc12 [GSK2276055] | 0 |

— PMC5540273 (PLoS ONE, 2017)
